Drawing on PubChem BioAssay AID1345085 (National Center for Advancing Translational Sciences (NCATS), 2018), this text covers Potency for 34 compounds.

Inconclusive results are not listed. The source made the active and inactive calls. Calls come from the whole dose curve; as a rule, active = well fitted cell-killing curve with a large enough effect; inconclusive = small, poorly fitted or top-dose-only effect, or effect the other way; inactive = no such curve, though single readings can be large or run the other way.
Potency is the fitted concentration of half-maximal effect.

In this experiment the test system is CASKI. Briefly: Confirmatory qHTS for gynecologic anti-cancer compounds from libraries of approved drugs and bioactive compounds. Note: nearly all actives have a fitted effect of over 55% in size. As to conditions: gynecologic cancer cell panel viability, ATPlite luminescence, 48 h; series mostly up to 57.6 µM. Put shortly: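 Cells (1,000/well) were plated, left 16 h at 37 C/5% CO2, then given compound at 11 concentrations (1:3) from 57.5 uM to 0.977 nM for 48 h. ATPlite luminescence after 15 min at room temperature gave IC50 values.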
For orientation: In qHTS, concentration-response curves come from the screen itself.
For the compound `Cc1ccc(C(=O)Nc2ccc(CN3CCN(C)CC3)c(C(F)(F)F)c2)cc1C#Cc1cnc2cccnn12`, the Potency was 21.7 µM (active). As to `Nc1cccc(-c2cc3c(Oc4cccc(O)c4)ncnc3[nH]2)c1`, the Potency was 7.69 µM (active). Take `CC(C)CC(=O)Nc1n[nH]c2c1CN(C(=O)C1CCN(C)CC1)C2(C)C`: the Potency is 3.43 µM (active). For the compound `CN(C)CCC(CSc1ccccc1)Nc1ccc(S(=O)(=O)NC(=O)c2ccc(N3CCN(Cc4ccccc4-c4ccc(Cl)cc4)CC3)cc2)cc1[N+](=O)[O-]` (centres undefined), the Potency was 3.85 µM (active). In the case of `CC(C)[C@@H](CS(=O)(=O)C(C)C)N1C(=O)[C@@](C)(CC(=O)O)C[C@H](c2cccc(Cl)c2)[C@H]1c1ccc(Cl)cc1`, the Potency result is “inactive”. For `O=c1[nH]c(=O)n([C@H]2C[C@H](O)[C@@H](CO)O2)cc1Br`, the Potency entry is “inactive”. In the case of `CN(NC(=O)CC(=O)NN(C)C(=S)c1ccccc1)C(=S)c1ccccc1`, the Potency result is “inactive”. For `CCN(CC)CCOc1ccc(/C(=C(\Cl)c2ccccc2)c2ccccc2)cc1`, the Potency is 112 µM (active). Take `CNc1nc(Nc2ccc(C(=O)N3CCOCC3)cc2OC)ncc1Cl`: the Potency result was “inactive”. As to `CN1C(=O)C(Cc2c[nH]c3ccccc23)NC1=S` (centres undefined), the Potency entry is “inactive”.

Turning to `COc1ccc2cc3[n+](cc2c1OC)CCc1cc2c(cc1-3)OCO2`, the Potency was 10.9 µM (active). Turning to `COc1cccc2c1C(=O)c1c(O)c3c(c(O)c1C2=O)C[C@@](O)(C(=O)CO)C[C@@H]3O[C@H]1C[C@H](N)[C@H](O)[C@H](C)O1`, the Potency was 8.63 µM (active). Regarding `COc1cc2c(c(OC)c1OC)-c1ccc(OC)c(=O)cc1[C@@H](NC(C)=O)CC2`, the Potency entry was “inactive”.

Turning to `CN1CCCC(n2nc(Cc3ccc(Cl)cc3)c3ccccc3c2=O)CC1` (centres undefined), the Potency entry was “inactive”. `CC[C@@]1(O)C(=O)OCc2c1cc1n(c2=O)Cc2cc3cc(O)ccc3nc2-1`: the Potency was 0.243 µM (active). With `CN(c1nccc(=O)[nH]1)C1CCN(c2nc3ccccc3n2Cc2ccc(F)cc2)CC1`, the Potency result is “inactive”. As for `CC(Oc1ccc2[nH]nc(/C=C/c3cnn(CCO)c3)c2c1)c1c(Cl)cncc1Cl` (centres undefined), the Potency was 5.44 µM (active). Consider `NCCOc1cc(C(=O)Nc2cc(OCCN)c3ccccc3n2)nc(C(=O)Nc2cc(OCCN)c3ccccc3n2)c1`, for which the Potency was 30.6 µM (active). Turning to `O=c1[nH]c(=O)n([C@H]2C[C@H](O)[C@@H](CO)O2)cc1C(F)(F)F`, the Potency was 9.68 µM (active).

Take `Cc1ccc(C(=O)N(CCCN)C(c2nc3cc(Cl)ccc3c(=O)n2Cc2ccccc2)C(C)C)cc1` (centres undefined): the Potency is 27.3 µM (active).

Turning to `CNC1CCC(N(Cc2cccc(-c3ccncc3)c2)C(=O)c2sc3ccccc3c2Cl)CC1` (centres undefined), the Potency is 34.3 µM (active).

On to `COc1cc(-c2nn(C3CCC(N4CCN(C(C)=O)CC4)CC3)c3ncnc(N)c23)ccc1NC(=O)c1cc2ccccc2n1C` (centres undefined), for which the Potency result is “inactive”.

In the case of `CCN(CC)CCNC(=O)c1c(C)[nH]c(/C=C2\C(=O)Nc3ccc(F)cc32)c1C`, the Potency is 56.2 µM (active).

`COC(=O)c1ccc2c(C(=Nc3ccc(N(C)C(=O)CN4CCN(C)CC4)cc3)c3ccccc3)c(O)[nH]c2c1`: the Potency entry was “inactive”.

As to `CO[C@@]12[C@H](COC(N)=O)C3=C(C(=O)C(C)=C(N)C3=O)N1C[C@@H]1N[C@@H]12`, the Potency result was “inactive”. For the compound `CCC1C(=O)N(C)c2cnc(Nc3ccc(C(=O)NC4CCC(N5CCN(CC6CC6)CC5)CC4)cc3OC)nc2N1C(C)C` (centres undefined), the Potency is 6.11 µM (active).

With `c1cc(N[C@@H]2CCNC2)nc(-c2cnc3ccc(-c4cn[nH]c4)cn23)c1`, the Potency is 27.3 µM (active). On to `CN1CCN(CCOc2cc(OC3CCOCC3)c3c(Nc4c(Cl)ccc5c4OCO5)ncnc3c2)CC1`, for which the Potency is 19.3 µM (active). On to `Cc1cc(Nc2cc(N3CCN(C)CC3)nc(/C=C/c3ccccc3)n2)n[nH]1`, for which the Potency is 19.3 µM (active). Next, `Cc1cc(C(C)Nc2ccccc2C(=O)O)c2nc(N3CCOCC3)cc(=O)n2c1` (centres undefined): 6.85 µM (active); `COc1cccc2c1C(=O)c1c(O)c3c(c(O)c1C2=O)C[C@@](O)(C(=O)CO)C[C@@H]3O[C@H]1C[C@H](N)[C@H](O[C@@H]2CCCCO2)[C@H](C)O1`: 17.2 µM (active). As for `COc1ccc(OC)c(-c2nnc3ccc(-c4ccc(OC)c(O[C@@H]5CCOC5)c4)nn23)c1`, the Potency result is “inactive”. `C[C@@H](Oc1cc(-c2cnn(C3CCNCC3)c2)cnc1N)c1c(Cl)ccc(F)c1Cl`: the Potency was 24.3 µM (active). Take `Cc1cnc(Nc2ccc(OCCN3CCCC3)cc2)nc1Nc1cccc(S(=O)(=O)NC(C)(C)C)c1`: the Potency was 19.3 µM (active).
